# Measured values from ChEMBL document CHEMBL1157539, “Thousands of chemical starting points for antimalarial lead identification” (Nature, 2010).
# Tested on: Plasmodium falciparum
# Test: GSK_TCMDC: Inhibition of Plasmodium falciparum 3D7 in whole red blood cells, using parasite LDH activity as an index of growth. Test compounds present at 2uM
# Format: functional
row,SMILES,Inhibition
1,CCCCCC(C)NC[C@@H](O)[C@H](Cc1ccccc1)NC(=O)c1cc(NCC)cc(N2CCCCS2(=O)=O)c1.Cl (stereo not given in full),98%
2,CN1C(C)(C)CC(NC(=O)c2ccc(-c3nc4cc(Cl)c(Cl)cc4[nH]3)cc2)CC1(C)C,98%
3,COc1ccc2nccc([C@@H](O)CN3CCC(NCc4cc5ccccc5s4)CC3)c2c1.O=C(O)C(=O)O,97%
4,CCn1c(SCc2ccccc2)nc2c1c(=O)[nH]c(=O)n2C,96%
5,Cc1ccc(S(=O)(=O)Nc2ccc(Nc3nccc(Nc4cccc5[nH]ncc45)n3)cc2)cc1,90%
6,CCCNC(=O)Nc1cc2cc(-c3cccc(CN4CCCCC4)c3)ccc2n2c(C)nnc12,100%
7,Cc1ccc(NC(=O)c2cccc(CN3CCCN(Cc4cccc(O)c4)CC3)c2)cc1.O=C(O)C(F)(F)F,82%
8,CC(C)(C)c1cc(NC(=O)c2ccc(Cl)c([N+](=O)[O-])c2)cc(C(C)(C)C)c1,93%
9,CC(C)c1cc(Oc2c(I)cc(CCNCc3ccccc3)cc2I)ccc1O.Cl,95%
10,CC(C)CNCc1cccc(-c2cccc(CN(CCCN3CCN(C)CC3)C(=O)CCC3CCCC3)c2)c1.O=C(O)C(F)(F)F,100%
11,OCC(c1ccccc1)n1c(COc2ccc(Cl)cc2)nc2c(OCCCN3CCCCC3)cccc21 (stereo not given),90%
12,COc1ccc(CNC2CCN(c3ccc(NC(=O)c4cccc(Cl)c4)cc3)CC2)cc1OC,96%
13,Nc1ncc(-c2ccc(F)cc2)c2ccc(-c3cccc(F)c3)cc12,99%
14,COc1ccc2nccc(N3CCC(O)(CCNCc4ccc5c(n4)NC(=O)CS5)CC3)c2n1.Cl,99%
15,CS(=O)(=O)Nc1ccc2[nH]cc(C3CCN(CCCCCNC(=O)/C=C/c4ccc(Cl)c(Cl)c4)CC3)c2c1,100%
16,c1cc(-c2nc3ccccc3[nH]2)nc(-c2nc3ccccc3[nH]2)c1,87%
17,COc1ccc(O)c(C(=O)c2cc(C(=O)NC3CCCCC3)c(=O)n(C3CCCCC3)c2)c1,99%
18,O=S(=O)(Nc1cccc(CCN2CCC(N3CCCCC3)CC2)c1)c1ccc(Oc2ccccc2)nc1,99%
19,O=C(O)CCSSc1cccc[n+]1[O-],95%
20,CSc1ccc(CN2CCC(NC(=O)c3ccc(-c4cccc(Cl)c4)s3)CC2)cc1.O=C(O)C(F)(F)F,86%

row,SMILES,Inhibition
1,O=C(CN1CCN(C(=O)c2ccco2)CC1)Nc1ccc(Br)cc1Cl,88%
2,CCc1cn2c3c(cc(C(=O)N[C@@H](Cc4ccccc4)[C@H](O)CNCc4ccc(C)cc4)cc13)N(C)S(=O)(=O)CC2.O=CO,99%
3,O=C(/C=C/c1ccc(Cl)c(Cl)c1)NCCCCCN1CCC(NC(=O)Nc2ccc(Oc3ccccc3)cc2)C1 (stereo not given),99%
4,CCN(CC)CCCN(CCCN(CC)CC)c1cc(C)nc(Nc2ccc3cc(Br)ccc3c2)n1.Cl,100%
5,Cl.Oc1c(Cl)cc(-c2ccccc2)cc1CNC1CCCCC1,97%
6,Cc1ccnc2nc(C(=O)Nc3cc(C(F)(F)F)ccc3N3CCCCC3)nn12,96%
7,Cc1cn(CC(=O)Nc2cccc(-c3cccc(-c4nc5cc(C(F)(F)F)ccc5[nH]4)c3)c2)c(=O)[nH]c1=O,92%
8,COc1ccc(CN2CCC(N3CCc4cc(NC(=O)c5cc(C)on5)ccc43)C2)cc1Cl (stereo not given),94%
9,O=C(NC1CCCCC1)C1CCCN(C(=O)c2ccc(O)c(-c3ccc(Cl)c(Cl)c3)c2)C1 (stereo not given),89%
10,N#Cc1ccc(N/C(=N\c2cccc(Cl)c2Cl)NC2Cc3ccccc3C2)c(O)c1,94%
11,CCN(CC)CCOc1ccc(C(O)(C#CC(O)(c2ccc(Br)cc2)c2ccc(OCCN(CC)CC)cc2)c2ccc(Br)cc2)cc1 (stereo not given),99%
12,CS(=O)(=O)n1c(CN2CCN(c3ncc(C(F)(F)F)cc3Cl)CC2)nc2ccccc21,83%
13,CCCCC(CC)C(=O)C(NC(=O)[C@H](CSC(c1ccccc1)(c1ccccc1)c1ccccc1)NC(=O)OC(C)(C)C)C(=O)OC (stereo not given in full),88%
14,COc1ccc(CN2CCCN(Cc3cccc(NC(=O)c4ccc5ccccc5c4)c3)CC2)cc1.O=C(O)C(F)(F)F,93%
15,COc1cc2c(cc1S(=O)(=O)c1ccc(NC(=O)c3cc4ccccc4s3)cc1)CCN(C)CC2,100%
16,N=C1NC(=N)N(OCCCCCCON2C(=N)NC(=N)NC2C=Cc2ccccc2)C(C=Cc2ccccc2)N1 (stereo not given),97%
17,COc1ccccc1NC(=O)NC1CCN(CCCCCNC(=O)/C=C/c2ccc(Cl)c(Cl)c2)CC1,100%
18,Fc1ccc(Nc2ccnc3cc(-c4ccc(CNCCN5CCOCC5)o4)ccc23)c(Cl)c1,100%
19,CC(=O)Nc1ccc(CN(Cc2ccc(OC(C)(C)C)cc2)Cc2ccc3c(c2)OCCO3)cc1,91%
20,O[C@H]1[C@H](OCc2ccc(-c3ccccc3)cc2)CC[C@@H]1N1CCCCC1,96%
